Compound activity from PubChem.
PrPC TRFRET = inhibitors of human cell surface prion protein PrPC, primary screen, cell-based, TR-FRET. TR-FRET read-out. inhibition, % at 13.8 µM. 0.43% of 370,000 active; in the data active = inhibition above about 24%; also: 0% = median of the test wells and 100% = reference compound wells
VHR inh abs = VHR1 phosphatase inhibitors, primary screen, biochemical, absorbance, uHTS | recombinant VHR phosphatase, pNPP absorbance | inhibition, % at 13.3 µM | 0.52% of 290,000 active | AID 1654, 2009; in the data active = inhibition above about 50%
Target sequence (P51452 whole entry, looked up): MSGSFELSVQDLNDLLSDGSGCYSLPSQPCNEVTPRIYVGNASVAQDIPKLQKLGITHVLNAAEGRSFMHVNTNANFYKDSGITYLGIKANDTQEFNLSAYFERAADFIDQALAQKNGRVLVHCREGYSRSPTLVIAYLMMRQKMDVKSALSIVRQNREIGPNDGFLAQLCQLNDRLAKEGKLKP
BJeLR viability = MLPCN primary cell-based screen for lethality selective to Ras in HRASV12 cells | 0.17% of 300,000 active | BJeLR (HRASV12) viability, CellTiter-Glo ATP luminescence, 48 h | inhibition, % (no concentration beside the values); in the data active = inhibition above about 50%
PrP UTR inh = inhibition of PrP 5' UTR reporter expression. 0.35% of 340,000 active. inhibition, % (concentration not given with the values). cell-based PrP 5' UTR mRNA reporter, plate reader. AID 488862, 2010; in the data active = inhibition above about 52%; also: 0 = median of the neutral control wells
MazF activator = activators of E. coli MazEF toxin-antitoxin RNase, primary screen, biochemical, fluorescence, uHTS | activation, % at 20 µM | 0.32% of 350,000 active | AID 504720, 2011 | FAM/BHQ RNA-DNA oligo cleavage fluorescence, 5 h; in the data active = activation above about 50%
Target sequence (P0AE70 whole entry, looked up): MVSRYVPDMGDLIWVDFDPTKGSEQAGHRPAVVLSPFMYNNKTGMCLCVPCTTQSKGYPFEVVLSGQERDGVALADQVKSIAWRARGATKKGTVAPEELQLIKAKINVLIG
PfHsp40 yeast = rescue of yeast from PfHsp40 toxicity, primary screen, S. cerevisiae, ATP luminescence. S. cerevisiae expressing PfHsp40, growth rescue. growth rescue, % at 12.5 µM. 0.68% of 340,000 active. AID 504582, 2011; in the data active = growth rescue above about 28%, passing the limit was not always enough;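 also: yeast W303a lacking pdr1 and pdr3 grown in galactose medium; growth measured after three days at 30 °C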
* hit, by the source's call; . = no result shown. A selection: hits, their analogues and other compounds. The true share with any hit is near 2.1%.

SMILES	PrPC TRFRET	VHR inh abs	BJeLR viability	PrP UTR inh	MazF activator	PfHsp40 yeast
CC12CC3(C)CC(C)(C1)CC(NC(=O)N1CCCC1)(C2)C3	4	11	3	9	4	310*
CN(c1ccc(OCC(=O)Nc2cc(Cl)ccc2C(=O)O)cc1)S(=O)(=O)c1ccc(F)cc1	1	.	.	-37	0	26*
COc1cc(/C=C2\SC(=O)NC2=O)ccc1Oc1ccc([N+](=O)[O-])cc1[N+](=O)[O-]	-17	-6	0	-12	-12	0
O=C(O)c1ccccc1N=Nc1c(O)[nH]c2ccc([N+](=O)[O-])cc12	.	44	4	-17	-24	-1
Cc1ccc2nc(SCC(=O)NCc3cccs3)c(C#N)cc2c1	6	23	-1	-12	3	0
COc1ccc(-c2csc(Nc3ccccc3)n2)cc1	0	30	3	-6	-8	57*
COCCNC(=O)CSc1nc(-c2ccc(OC)c(OC)c2)cc(C(F)(F)F)n1	-2	-13	3	-23	4	0
COc1ccc(CCC(=O)OCC(=O)N(CC(C)C)c2c(N)n(Cc3ccccc3)c(=O)[nH]c2=O)cc1	0	.	-3	-20	8	-1
COc1ccc(OCc2cc(C(=O)NC(C)c3cnn(C)c3)no2)c(Cl)c1 (configuration not stated)	0	1	3	-54	-1	0
COc1ccc(-c2csc3ncnc(N4CCN(S(=O)(=O)c5ccc(C(C)=O)cc5)CC4)c23)cc1	-8	.	5	8	-11	3
OC(Cn1ccnc1)c1ccc(Cl)cc1Cl (configuration not stated)	-1	29	1	-15	159*	-1
O=C(COC(=O)c1cc(-c2cccc3ccccc23)nc2ccccc12)NC1CCS(=O)(=O)C1 (configuration not stated)	-3	5	-3	-13	292*	-1
O=C(Nc1nnc(-c2cccnc2)s1)c1cnc2ccccc2c1	-8	.	.	.	.	.
COc1ccc(OC)c(C(c2c(O)c3ccccc3oc2=O)c2c(C)n(C)n(-c3ccccc3)c2=O)c1 (configuration not stated)	1	37	-10	.	5	46*
O=C(NCCCN1CCCC1=O)c1c(O)nc2ccccn2c1=O	-4	52*	9	-12	6	-1
N#CC1=C(N)Oc2cc(N)ccc2C1c1cccc(Br)c1 (configuration not stated)	-6	18	56*	38	-20	2
Cc1ccc(-c2cc(-c3ccc(C)cc3)[n+](-c3ccc(C(=O)[O-])cc3)c(-c3ccc(C)cc3)c2)cc1	-21	.	78*	-1	20	2
CCOC(=O)N1CCC(N(CCN(C)C)C(=S)Nc2ccc(OCC)cc2)CC1	3	54*	-3	.	.	.
CC(=O)c1ccc(OCC(=O)Nc2c(C)nn(-c3ccccc3)c2C)cc1	-1	.	2	-7	-14	0
O=C(Nc1ccc2ccccc2c1)c1cnccn1	-24	11	4	-51	-5	-1
C#CCOCCOCCOCCNc1nc(N2CCN(C(=O)[C@H]([C@@H](C)CC)n3cc(CCCCN)nn3)CC2)nc(N2CCN(C(=O)[C@H](CCCCN)n3cc(CCCC)nn3)CC2)n1	1	.	.	-25	9	33*
CCCOc1ccc(C2c3c(oc4cc(C)c(C)cc4c3=O)C(=O)N2CCCN(C)C)cc1 (configuration not stated)	3	25	-2	-3	38	0
COc1ccc(-c2csc(C(NC(C)=O)c3cccc(F)c3)n2)cn1 (configuration not stated)	4	.	.	.	.	.
COc1ccccc1CNn1c(-c2cccc(C)c2)nc2ccccc2c1=O	1	5	3	-22	8	42*
Cn1nccc1C(=O)NC1CCCc2c1cnn2-c1cc(F)cc(F)c1 (configuration not stated)	7	-14	3	-10	-7	-1
Cc1[nH]n(-c2ccccc2)c(=O)c1C(=O)c1ccc(Cl)cc1	-1	17	7	-8	2	96*
Cc1ccc(C(=O)NC(=S)NNC(=O)c2ccccc2)cc1	6	-5	-5	0	-8	39*
Cc1ccc(S(=O)(=O)N2C[C@H]3[C@H]4C(=O)N(c5ccccc5)C(=O)[C@H]4C[C@H](OC(=O)NCC4CCCCC4)[C@@]3(O)C2)cc1	-5	.	.	.	6	.
CCOCCCNC(=O)C1(O)c2cc(Br)ccc2NC(=O)N1c1ccc(OCC)cc1 (configuration not stated)	2	.	2	-18	1	51*
